The campaign covered roughly 5,500 compounds. About 2,000 (36%) were called active. Inconclusive results (about 18%) are left out. No stated cut-off is given here; in the data, active means normalized growth mostly below about 0.91 (no sharp cut-off); inconclusive means no clear call, values can overlap the other calls; inactive means mostly above about 0.92. Some of the results follow.
Assay: chemical genetic growth profiling, strain panel (AID 1159580);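 further: tested at 20 µM; growth read once vehicle control cultures reached saturation at 30 °C; 1 = growth at the plate median or of vehicle wells; lower values mean less growth of the strain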
Conditions: growth OD
[1] = S. cerevisiae deletion strains, locus YDL101C, strain DUN1, hits give low values
[2] = S. cerevisiae deletion strains, locus YHR030C, strain SLT2, hits give low values
[3] = S. cerevisiae deletion strains, locus YJL095W, strain BCK1, hits give low values
[4] = S. cerevisiae deletion strains, locus YOR061W, strain CKA2, hits give low values

Measured: normalized growth

O=C(NNc1cc(C(F)(F)F)cc(C(F)(F)F)c1)c1cnc2n(c1=O)CCS2
inactive: S. cerevisiae deletion strains, locus YAR019C, strain CDC15, hits give low values 0.985 | S. cerevisiae deletion strains, locus YBL105C, strain PKC1, hits give low values 0.987 | S. cerevisiae deletion strains, locus YBR135W, strain CKS1, hits give low values 0.99 | S. cerevisiae deletion strains, locus YBR136W, strain MEC1, hits give low values 0.983 | S. cerevisiae deletion strains, locus YBR160W, strain CDC28, hits give low values 0.99 | S. cerevisiae deletion strains, locus YDL017W, strain CDC7, hits give low values 0.986 | S. cerevisiae deletion strains, locus YDL028C, strain MPS1, hits give low values 0.991 | [1] 0.983 | S. cerevisiae deletion strains, locus YDL108W, strain KIN28, hits give low values 1 | S. cerevisiae deletion strains, locus YDL132W, strain cdc53, hits give low values 0.998 | S. cerevisiae deletion strains, locus YDL214C, strain PRR2, hits give low values 0.992 | S. cerevisiae deletion strains, locus YDR052C, strain DBF4, hits give low values 0.991 | S. cerevisiae deletion strains, locus YDR054C, strain cdc34, hits give low values 0.993 | S. cerevisiae deletion strains, locus YDR226W, strain ADK1, hits give low values 0.987 | S. cerevisiae deletion strains, locus YDR477W, strain SNF1, hits give low values 0.994 | S. cerevisiae deletion strains, locus YER123W, strain YCK3, hits give low values 0.936 | S. cerevisiae deletion strains, locus YER133W, strain GLC7, hits give low values 0.977 | S. cerevisiae deletion strains, locus YFL009W, strain cdc4, hits give low values 0.987 | S. cerevisiae deletion strains, locus YFL029C, strain CAK1, hits give low values 1 | S. cerevisiae deletion strains, locus YFR003C, strain YPI1, hits give low values 0.999 | S. cerevisiae deletion strains, locus YFR019W, strain FAB1, hits give low values 0.982 | S. cerevisiae deletion strains, locus YFR028C, strain CDC14, hits give low values 0.983 | S. cerevisiae deletion strains, locus YGR040W, strain KSS1, hits give low values 1 | S. cerevisiae deletion strains, locus YGR052W, strain FMP48, hits give low values 1.03 | S. cerevisiae deletion strains, locus YGR092W, strain DBF2, hits give low values 0.961 | [2] 0.939 | S. cerevisiae deletion strains, locus YHR079C, strain IRE1, hits give low values 0.972 | S. cerevisiae deletion strains, locus YHR082C, strain KSP1, hits give low values 1.01 | S. cerevisiae deletion strains, locus YHR205W, strain SCH9, hits give low values 0.938 | S. cerevisiae deletion strains, locus YIL147C, strain SLN1, hits give low values 0.988 | [3] 0.98 | S. cerevisiae deletion strains, locus YJL128C, strain PBS2, hits give low values 1.02 | S. cerevisiae deletion strains, locus YJL157C, strain FAR1, hits give low values 0.996 | S. cerevisiae deletion strains, locus YJR016C, strain ILV3, hits give low values 0.99 | S. cerevisiae deletion strains, locus YJR066W, strain TOR1 (second series), hits give low values 0.995 | S. cerevisiae deletion strains, locus YJR066W, strain TOR1, hits give low values 0.974 | S. cerevisiae deletion strains, locus YKL048C, strain ELM1, hits give low values 0.971 | S. cerevisiae deletion strains, locus YKL067W, strain YNK1, hits give low values 0.995 | S. cerevisiae deletion strains, locus YKL101W, strain HSL1, hits give low values 1.01 | S. cerevisiae deletion strains, locus YKL193C, strain SDS22, hits give low values 0.986 | S. cerevisiae deletion strains, locus YKL203C, strain TOR2, hits give low values 1.03 | S. cerevisiae deletion strains, locus YLR113W, strain HOG1, hits give low values 0.883 | S. cerevisiae deletion strains, locus YLR133W, strain CKI1, hits give low values 1.01 | S. cerevisiae deletion strains, locus YLR403W, strain SFP1, hits give low values 0.99 | S. cerevisiae deletion strains, locus YML070W, strain DAK1, hits give low values 0.973 | S. cerevisiae deletion strains, locus YMR001C, strain CDC5, hits give low values 0.995 | S. cerevisiae deletion strains, locus YMR205C, strain PFK2 (second series), hits give low values 1.01 | S. cerevisiae deletion strains, locus YMR277W, strain FCP1, hits give low values 0.992 | S. cerevisiae deletion strains, locus YNL006W, strain LST8, hits give low values 1 | S. cerevisiae deletion strains, locus YNL020C, strain ARK1, hits give low values 1 | S. cerevisiae deletion strains, locus YNL161W, strain CBK1, hits give low values 0.98 | S. cerevisiae deletion strains, locus YNL183C, strain NPR1, hits give low values 0.962 | S. cerevisiae deletion strains, locus YNL207W, strain RIO2, hits give low values 0.996 | S. cerevisiae deletion strains, locus YNL222W, strain SSU72, hits give low values 0.988 | S. cerevisiae deletion strains, locus YNL307C, strain MCK1 (second series), hits give low values 0.935 | S. cerevisiae deletion strains, locus YOL078W, strain AVO1, hits give low values 0.992 | S. cerevisiae deletion strains, locus YOL136C, strain PFK27, hits give low values 0.971 | [4] 1.02 | S. cerevisiae deletion strains, locus YOR119C, strain RIO1, hits give low values 0.983 | S. cerevisiae deletion strains, locus YOR231W, strain MKK1, hits give low values 0.979 | S. cerevisiae deletion strains, locus YOR329C, strain SCD5, hits give low values 0.983 | S. cerevisiae deletion strains, locus YPL031C, strain PHO85, hits give low values 0.983 | S. cerevisiae deletion strains, locus YPL153C, strain RAD53, hits give low values 0.986 | S. cerevisiae deletion strains, locus YPL204W, strain HRR25, hits give low values 0.982 | S. cerevisiae deletion strains, locus YPL209C, strain IPL1, hits give low values 0.984 | S. cerevisiae deletion strains, locus YPL256C, strain CLN2, hits give low values 0.936 | S. cerevisiae deletion strains, locus YPR025C, strain CCL1, hits give low values 0.972 | S. cerevisiae deletion strains, locus YPR106W, strain ISR1, hits give low values 0.995 | S. cerevisiae deletion strains, locus YPR111W, strain DBF20, hits give low values 0.997 | S. cerevisiae deletion strains, strain NNK1, hits give low values 0.988 | S. cerevisiae deletion strains, strain TSCII, hits give low values 0.987

O=c1c(O)cccc2c(C3Oc4cc(O)cc(O)c4CC3O)cc(O)c(O)c12 (stereo not drawn)
inactive: S. cerevisiae deletion strains, locus YBR021W, strain FUR4, hits give low values 0.966 | S. cerevisiae deletion strains, locus YER110C, hits give low values 0.963 | S. cerevisiae deletion strains, locus YOL012C, strain htz1 0.2 | S. cerevisiae deletion strains, locus YPR119W, strain clb2, hits give low values 0.946
active: S. cerevisiae deletion strains, locus YBR229C, strain ROT2, hits give low values 0.409 | S. cerevisiae deletion strains, locus YCL029C, strain bik1, hits give low values 0.239 | S. cerevisiae deletion strains, locus YDL035C, strain GPR1, hits give low values 0.301 | S. cerevisiae deletion strains, locus YDL074C, strain BRE1, hits give low values 0.322 | [1] 0.219 | S. cerevisiae deletion strains, locus YDL134C, strain PPH21, hits give low values 0.314 | S. cerevisiae deletion strains, locus YDL185W, strain tfp1, hits give low values 0.195 | S. cerevisiae deletion strains, locus YDL192W, strain arf1, hits give low values 0.522 | S. cerevisiae deletion strains, locus YDR101C, strain arx1, hits give low values 0.295 | S. cerevisiae deletion strains, locus YDR162C, strain NBP2, hits give low values 0.137 | S. cerevisiae deletion strains, locus YDR318W, strain mcm21, hits give low values 0.696 | S. cerevisiae deletion strains, locus YDR388W, hits give low values 0.691 | S. cerevisiae deletion strains, locus YDR502C, strain sam2, hits give low values 0.287 | S. cerevisiae deletion strains, locus YER155C, strain BEM2, hits give low values 0.489 | S. cerevisiae deletion strains, locus YER167W, strain BCK2, hits give low values 0.682 | S. cerevisiae deletion strains, locus YGL078C, strain dbp3, hits give low values 0.139 | S. cerevisiae deletion strains, locus YGL086W, strain mad1, hits give low values 0.494 | S. cerevisiae deletion strains, locus YGL248W, strain PDE1, hits give low values 0.523 | S. cerevisiae deletion strains, locus YGR078C, strain PAC10, hits give low values 0.686 | S. cerevisiae deletion strains, locus YGR135W, strain pre9, hits give low values 0.504 | S. cerevisiae deletion strains, locus YGR252W, strain gcn5, hits give low values 0.54 | [2] 0.484 | S. cerevisiae deletion strains, locus YHR079C, strain IRE1 (second series), hits give low values 0.116 | S. cerevisiae deletion strains, locus YHR094C, strain hxt1, hits give low values 0.835 | S. cerevisiae deletion strains, locus YHR129C, strain ARP1, hits give low values 0.43 | S. cerevisiae deletion strains, locus YHR200W, strain rpn10, hits give low values 0.623 | S. cerevisiae deletion strains, locus YIL066C, strain RNR3, hits give low values 0.259 | S. cerevisiae deletion strains, locus YIL073C, strain SPO22, hits give low values 0.243 | S. cerevisiae deletion strains, locus YIL125W, strain kgd1, hits give low values 0.272 | S. cerevisiae deletion strains, locus YIR030C, strain dcg1, hits give low values 0.716 | [3] 0.0943 | S. cerevisiae deletion strains, locus YJL134W, strain LCB3, hits give low values 0.58 | S. cerevisiae deletion strains, locus YJL168C, strain set2, hits give low values 0.913 | S. cerevisiae deletion strains, locus YJL187C, strain SWE1 (second series), hits give low values 0.118 | S. cerevisiae deletion strains, locus YKL009W, strain mrt4, hits give low values 0.0997 | S. cerevisiae deletion strains, locus YKL068W, hits give low values 0.889 | S. cerevisiae deletion strains, locus YKL085W, strain MDH1 (second series), hits give low values 0.303 | S. cerevisiae deletion strains, locus YKL085W, strain MDH1, hits give low values 0.303 | S. cerevisiae deletion strains, locus YKR001C, strain vps1, hits give low values 0.523 | S. cerevisiae deletion strains, locus YLR039C, strain RIC1, hits give low values 0.251 | S. cerevisiae deletion strains, locus YLR058C, strain SHM2, hits give low values 0.143 | S. cerevisiae deletion strains, locus YLR102C, strain apc9, hits give low values 0.92 | S. cerevisiae deletion strains, locus YLR262C, strain YPT6, hits give low values 0.497 | S. cerevisiae deletion strains, locus YLR268W, strain sec22, hits give low values 0.201 | S. cerevisiae deletion strains, locus YLR330W, strain CHS5, hits give low values 0.565 | S. cerevisiae deletion strains, locus YLR342W, strain FKS1 (second series), hits give low values 0.321 | S. cerevisiae deletion strains, locus YLR371W, strain rom2, hits give low values 0.626 | S. cerevisiae deletion strains, locus YLR418C, strain cdc73, hits give low values 0.306 | S. cerevisiae deletion strains, locus YML016C, strain PPZ1, hits give low values 0.225 | S. cerevisiae deletion strains, locus YML032C, strain rad52, hits give low values 0.391 | S. cerevisiae deletion strains, locus YML124C, strain tub3, hits give low values 0.56 | S. cerevisiae deletion strains, locus YMR078C, strain ctf18, hits give low values 0.885 | S. cerevisiae deletion strains, locus YMR223W, strain ubp8, hits give low values 0.564 | S. cerevisiae deletion strains, locus YMR263W, strain SAP30, hits give low values 0.233 | S. cerevisiae deletion strains, locus YMR307W, strain GAS1, hits give low values 0.462 | S. cerevisiae deletion strains, locus YNL067W, strain RPL9B, hits give low values 0.386 | S. cerevisiae deletion strains, locus YNL128W, strain TEP1, hits give low values 0.136 | S. cerevisiae deletion strains, locus YNL153C, strain GIM3, hits give low values 0.266 | S. cerevisiae deletion strains, locus YNL233W, strain BNI4, hits give low values 0.453 | S. cerevisiae deletion strains, locus YNL250W, strain rad50, hits give low values 0.098 | S. cerevisiae deletion strains, locus YNL271C, strain bni1, hits give low values 0.53 | S. cerevisiae deletion strains, locus YNL298W, strain CLA4, hits give low values 0.824 | S. cerevisiae deletion strains, locus YNL307C, strain MCK1, hits give low values 0.832 | S. cerevisiae deletion strains, locus YNR052C, strain pop2, hits give low values 0.127 | S. cerevisiae deletion strains, locus YOL147C, strain pex11, hits give low values 0.287 | [4] 0.468 | S. cerevisiae deletion strains, locus YOR069W, strain VPS5, hits give low values 0.29 | S. cerevisiae deletion strains, locus YOR136W, strain idh2, hits give low values 0.67 | S. cerevisiae deletion strains, locus YOR144C, strain elg1, hits give low values 0.198 | S. cerevisiae deletion strains, locus YOR184W, strain ser1, hits give low values 0.357 | S. cerevisiae deletion strains, locus YOR316C, strain cot1, hits give low values 0.922 | S. cerevisiae deletion strains, locus YPL055C, strain LGE1, hits give low values 0.271 | S. cerevisiae deletion strains, locus YPL241C, strain CIN2, hits give low values 0.617 | S. cerevisiae deletion strains, locus YPR141C, strain kar3, hits give low values 0.17 | S. cerevisiae deletion strains, locus YPR163C, strain tif3, hits give low values 0.703 | S. cerevisiae deletion strains, locus YPR167C, strain met16, hits give low values 0.707 | S. cerevisiae deletion strains, strain wtn01, hits give low values 0.44 | S. cerevisiae strains, strain wild type, hits give low values 0.134

Reference: PubChem BioAssay AID1159580 (chemical genetic matrix, 2015)
